Test results reported in PubChem BioAssay (NCI).
About 83,000 compounds went through this panel and 20% of them were active in at least one assay; those are over-represented in the sample as a whole.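 Activity criterion: percent growth below 10, measured after cells in 96-well plates were exposed to a single compound concentration for 48 hours.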 Unmarked numbers belong to inactive results. Activity calls are given as the source filed them.

Each compound was assayed on MDA-MB-468 breast (assay: NCI-60 one-dose screen, 48 h (100 = growth as untreated, 0 = no growth, -100 = all killed)). Conditions: 10 µM unless noted.
In the case of CCN(CC)CCOc1ccc(C(=C(c2ccccc2)C2CCCC2)c2ccc(OCCN(CC)CC)cc2)cc1, the growth is reported as -77.5% (active).
CC(C)(C)c1ccc(O)c(Cc2cc(C(C)(C)C)ccc2O)c1 was tested, and the growth was 119%.
Work on CN(C)CCC1(c2ccccc2)CCN(C)C1=O (stereo not given) yielded a growth of 94.7%.
In the case of CN1CCN(c2nc(-c3cnc4ccccc4n3)cc3ccccc23)CC1, the growth is reported as 9.21% (active).
With O=C1c2cc3c(cc2-c2c1c1cc(Cl)c(Cl)cc1c(=O)n2CCCn1ccnc1)OCO3 the growth was -38.5% (active).
O=c1ccc2cc3ccccc3cc2[nH]1 was tested, and the growth was 99%.
With N#CC1=CC2CN(Cc3ccccc3)C1C1C(=O)N(c3ccccc3)C(=O)C21 (stereo not given) the growth was 93.8%.
In the case of CC(C)C1CCC(C)C(O)C1 (stereo not given), the growth is reported as 98.5%.
O=[N+]([O-])c1cc(Cl)cc(Cl)c1O gave a growth of 104%.
COc1ccc(C(c2cc(OC)c(OC)c(OC)c2)n2cncn2)cc1O (stereo not given) was tested, and the growth was 7.88% (active).
With N[C@@H](Cc1cn(-c2ccnc3ccccc23)nn1)C(=O)O the growth was 108%.
Nc1nc2c(nnn2Cc2ccc(Cl)c(Cl)c2)c(=O)[nH]1 gave a growth of 103%.
For CCCCCCCCN(CCCCCCCC)CC(O)c1cc(-c2ccccc2)nc2ccc(OC)cc12 (stereo not given), the growth was 104%.
Compound Cc1ccc(-c2cn(C/C=C3\C=CN(S(=O)(=O)c4ccccc4)CC3)nn2)cc1 has a growth of 86.8%.
With C[C@H]1[C@H]2C3=CC[C@@H]4[C@@]5(C)C/C(=C/c6ccco6)C(=O)C(C)(C)[C@@H]5CC[C@@]4(C)[C@]3(C)CC[C@@]2(C(=O)N2CCOCC2)CC[C@@H]1C the growth was 59.5%.
N#Cc1ccc(-c2csc(Nc3ccc4nc5n(c(=O)c4c3)CCC5)n2)cc1 gave a growth of 105%.
Compound CNCC[C@H](Oc1cccc2ccccc12)c1cccs1 has a growth of 82%.
For C#CCSc1nnnn1-c1ccccc1, the growth was 22.3%.
In the case of O=C(O)/C=C/C(=O)c1ccc(Cl)cc1, the growth is reported as 124%.
For O=C(CCCCCCN1CC(=O)N2[C@H](c3ccc(Cl)cc3)c3[nH]c4ccccc4c3C[C@@H]2C1=O)NO, the growth was 36.5%.
O=C(Cn1cc(CN2C(=O)c3ccccc3S2(=O)=O)nn1)Nc1cccc(Cl)c1 showed a growth of 101%.
In the case of Cc1cc(C(=C2C=CC(=Nc3ccccc3)C=C2)c2ccc(Nc3ccccc3)cc2)ccc1N, the growth is reported as -84.2% (active).
Compound CCN(CC)c1ccc(C=O)c(OCc2cn(CC(=O)Nc3ccc(Cl)cc3)nn2)c1 has a growth of 63.5%.
Work on COc1ccc(NS(=O)(=O)N2CCCCC2)cc1 yielded a growth of 105%.
With CC(C)(C)n1cc(-c2ccnc(NCCCNS(=O)(=O)c3cccc4ccccc34)c2)c(-c2cccc(O)c2)n1 the growth was 10.7%.
With Cc1cccc(C)c1NC(=O)Nc1ccccc1 the growth was 77.6%.
NC(=O)c1cccc([C@@H]2O[C@H](CO)[C@@H](O)[C@H]2O)c1 showed a growth of 87.7%.
Compound O=S(=O)(O)C(C(I)I)S(=O)(=O)O has a growth of 95.9%.
C=CCN1C(=O)c2ccccc2C1=O gave a growth of 107%.
In the case of CCN(CC)C(=O)/C=C(/C)c1ccccc1, the growth is reported as 87.6%.
For O=C(/C=C\c1cccc([N+](=O)[O-])c1)c1ccccc1, the growth was -13.8% (active).
With O=C(/C=C1\C(=O)N(Cc2ccccc2)c2ccccc21)c1ccc(OCCN2CCCCC2)cc1 the growth was 19.6%.
CN1C(=O)N(C)C2NC(N/N=C/c3ccccc3)=NC21 (stereo not given) was tested, and the growth was 95.9%.
Compound COc1ccc(OC)c(/C=C2\Oc3cc(OCCN4CCC(Cc5ccccc5)CC4)ccc3C2=O)c1 has a growth of 64.8%.
In the case of Nc1ccccc1-c1ccn[nH]1, the growth is reported as 101%.
For COc1ccccc1Cn1cc(C#N)c(N)c1C(=O)c1ccc(Br)cc1, the growth was 72.2%.
Cc1ccc(C(=O)c2ccc(CC(=O)N=Nc3c(O)[nH]c4ccc(Br)cc34)n2C)cc1 gave a growth of 96.6%.
Cc1ccc(C(=O)/C=C/c2ccccc2)s1 was tested, and the growth was 89.7%.
In the case of Nc1c(C(=O)Nc2ccccc2Cl)sc2nc3c(cc12)C(O)CCC3 (stereo not given), the growth is reported as 25.7%.
For COc1ccc(C(=O)n2nc(/C=C/c3ccc(O)c(OC)c3)cc2/C=C/c2ccc(O)c(OC)c2)cc1, the growth was -8.43% (active).
